Measurements from the supplement of paper PMC8728848.
Shown is part of a subset that was picked to be rich in the strongest signals.

Tests used:
Test in all cases: glycan array binding signal (z-score within array); higher = stronger binding
Details in all cases: glycan notation: IUPAC condensed, linker removed
Fuc(a1-2)Gal(b1-4)GlcNAc = target: Fuc(a1-2)Gal(b1-4)GlcNAc
Procedure, shortened: (§1)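 From the Consortium for Functional Glycomics database, 3228 arrays were curated, keeping only those whose protein sequence was available. Binding is given as a within-array Z-score averaged across arrays sharing a protein sequence and across linkers. Negative Z-scores can be read as non-binding.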

[1] = target: Fuc(a1-2)Gal(b1-4)GlcNAc(b1-3)Gal(b1-4)GlcNAc(b1-2)Man(a1-3)[Fuc(a1-2)Gal(b1-4)GlcNAc(b1-3)Gal(b1-4)GlcNAc(b1-2)Man(a1-6)]Man(b1-4)GlcNAc(b1-4)GlcNAc
Procedure, shortened: as §1

[2] = target: Fuc(a1-2)[Gal(a1-3)]Gal(b1-3)GalNAc(b1-3)Gal(a1-4)Gal(b1-4)Glc
Procedure, shortened: as §1

[3] = target: Fuc(a1-2)[GalNAc(a1-3)]Gal(b1-4)GlcNAc(b1-2)Man
Procedure, shortened: as §1

Fuc(a1-4)GlcNAc = target: Fuc(a1-4)GlcNAc
Procedure, shortened: as §1

[4] = target: Gal(a1-3)Gal(b1-3)GlcNAc(b1-6)GalNAc
Procedure, shortened: as §1

[5] = target: Gal(a1-3)[Gal(a1-4)]Gal(b1-4)GlcNAc
Procedure, shortened: as §1

Gal(a1-4)GlcNAc = target: Gal(a1-4)GlcNAc
Procedure, shortened: as §1

[6] = target: Gal(b1-3)GlcNAc(b1-3)Gal(b1-4)GlcNAc(b1-2)[Gal(b1-3)GlcNAc(b1-3)Gal(b1-4)GlcNAc(b1-6)]Man(a1-6)[Gal(b1-3)GlcNAc(b1-3)Gal(b1-4)GlcNAc(b1-2)Man(a1-3)]Man(b1-4)GlcNAc(b1-4)[Fuc(a1-6)]GlcNAc
Procedure, shortened: as §1

[7] = target: Gal(b1-3)GlcNAc(b1-3)Gal(b1-4)GlcNAc(b1-6)[Gal(b1-3)GlcNAc(b1-3)]Gal(b1-4)Glc
Procedure, shortened: as §1

[8] = target: Gal(b1-4)GlcNAc(b1-2)Man(a1-3)[Gal(b1-4)GlcNAc(b1-2)Man(a1-6)]Man(b1-4)GlcNAc(b1-4)GlcNAc
Procedure, shortened: as §1

[9] = target: Gal(b1-4)GlcNAc(b1-2)[Gal(b1-4)GlcNAc(b1-4)]Man(a1-3)[GlcNAc(b1-4)][Gal(b1-4)GlcNAc(b1-2)Man(a1-6)]Man(b1-4)GlcNAc(b1-4)GlcNAc
Procedure, shortened: as §1

[10] = target: Gal(b1-4)GlcNAc(b1-3)Gal(b1-4)GlcNAc(b1-3)Gal(b1-4)GlcNAc
Procedure, shortened: as §1

[11] = target: Gal(b1-4)GlcNAc(b1-3)Gal(b1-4)GlcNAc(b1-3)Gal(b1-4)GlcNAc(b1-3)Gal(b1-4)GlcNAc(b1-3)Gal(b1-4)GlcNAc(b1-2)[Gal(b1-4)GlcNAc(b1-3)Gal(b1-4)GlcNAc(b1-3)Gal(b1-4)GlcNAc(b1-3)Gal(b1-4)GlcNAc(b1-3)Gal(b1-4)GlcNAc(b1-6)]Man(a1-6)[Gal(b1-4)GlcNAc(b1-3)Gal(b1-4)GlcNAc(b1-3)Gal(b1-4)GlcNAc(b1-3)Gal(b1-4)GlcNAc(b1-3)Gal(b1-4)GlcNAc(b1-2)Man(a1-3)]Man(b1-4)GlcNAc(b1-4)[Fuc(a1-6)]GlcNAc
Procedure, shortened: as §1

[12] = target: Gal(b1-4)GlcNAc(b1-3)[GlcNAc(b1-6)]Gal(b1-4)GlcNAc
Procedure, shortened: as §1

[13] = target: Gal(b1-4)GlcNAc(b1-6)GalNAc
Procedure, shortened: as §1

Gal4S(b1-4)GlcNAc = target: Gal4S(b1-4)GlcNAc
Procedure, shortened: as §1

GalNAc(a1-3)Gal = target: GalNAc(a1-3)Gal
Procedure, shortened: as §1

[14] = target: GalNAc(b1-4)GlcNAc(b1-3)GalNAc(b1-4)GlcNAc
Procedure, shortened: as §1

[15] = target: GlcNAc(b1-3)Gal(b1-4)GlcNAc(b1-2)[GlcNAc(b1-3)Gal(b1-4)GlcNAc(b1-6)]Man(a1-6)[GlcNAc(b1-3)Gal(b1-4)GlcNAc(b1-2)Man(a1-3)]Man(b1-4)GlcNAc(b1-4)GlcNAc
Procedure, shortened: as §1

[16] = target: GlcNAc(b1-3)Gal(b1-4)GlcNAc(b1-3)Gal(b1-4)GlcNAc(b1-2)Man(a1-3)[GlcNAc(b1-3)Gal(b1-4)GlcNAc(b1-3)Gal(b1-4)GlcNAc(b1-2)Man(a1-6)]Man(b1-4)GlcNAc(b1-4)GlcNAc
Procedure, shortened: as §1

[17] = target: GlcNAc(b1-3)Gal(b1-4)GlcNAc(b1-3)Gal(b1-4)GlcNAc(b1-3)Gal(b1-4)GlcNAc(b1-2)Man(a1-3)[GlcNAc(b1-3)Gal(b1-4)GlcNAc(b1-3)Gal(b1-4)GlcNAc(b1-3)Gal(b1-4)GlcNAc(b1-2)Man(a1-6)]Man(b1-4)GlcNAc(b1-4)[Fuc(a1-6)]GlcNAc
Procedure, shortened: as §1

[18] = target: GlcNAc(b1-3)Gal(b1-4)GlcNAc(b1-3)Gal(b1-4)GlcNAc(b1-3)Gal(b1-4)GlcNAc(b1-3)Gal(b1-4)GlcNAc(b1-2)Man(a1-3)[GlcNAc(b1-3)Gal(b1-4)GlcNAc(b1-3)Gal(b1-4)GlcNAc(b1-3)Gal(b1-4)GlcNAc(b1-3)Gal(b1-4)GlcNAc(b1-2)Man(a1-6)]Man(b1-4)GlcNAc(b1-4)[Fuc(a1-6)]GlcNAc
Procedure, shortened: as §1

B1: PX9961W-pdi-543-27-543 (Parabacteroides distasonis) (protein)
chain: EGNATTTSYFLNDQQAIDAIDGLYERFHQEGCYGRELFWEQGAACDIVWGRTRGYNSLATLAYTGDESPLRDVFSRMYSTMSRANWIIQELVKKEKGTTLTAVEKRSLGEAYFSRGWAHYLIAYRYGTDKQGVPFVRYEDFPDDYDNSIPPQQATVMDNYKLIIEDMDKAIAYLPIFESYDADNRGRAHQAAAVAFKAKTYAYWATWDATQWNNVIEMVNQLENNYNRDLAPTFAELFSSDLKDYWNAEYLWTIPSIGGALPGGTEFPGIILENKGWGKYNGWGQMKPSYDIYEEMAKDGKGNDRLVRSILEYNQEFPFFGETRKFWSTSDLEAGFMINKYMDAFKYSDPVGEGAVSANGDWPTVRVNFPIIRFAEMLLFRAEAYLMTGQADKATADINRIRLRSNLTPLTGTATMKDLYHERRCELAFEFTDHLFDLKRWNRSSNADIKTLADKELNAHPRIRRYEDRANPESAFTIIGYEDYTNKNAYQAHMMVFPYPSEEITKSNGQLKQNEGY
Fuc(a1-2)Gal(b1-4)GlcNAc
  glycan array binding signal (z-score): -0.724
[1]
  glycan array binding signal (z-score): 0.321
[2]
  glycan array binding signal (z-score): -0.488
[3]
  glycan array binding signal (z-score): 0.843
Fuc(a1-4)GlcNAc
  glycan array binding signal (z-score): -0.806
[4]
  glycan array binding signal (z-score): -0.936
[5]
  glycan array binding signal (z-score): 4.9
Gal(a1-4)GlcNAc
  glycan array binding signal (z-score): -0.436
[6]
  glycan array binding signal (z-score): 3.68
[7]
  glycan array binding signal (z-score): 2.47
[8]
  glycan array binding signal (z-score): 0.803
[9]
  glycan array binding signal (z-score): -0.379
[10]
  glycan array binding signal (z-score): 0.348
[11]
  glycan array binding signal (z-score): 2.95
[12]
  glycan array binding signal (z-score): -1.13
[13]
  glycan array binding signal (z-score): 0.97
Gal4S(b1-4)GlcNAc
  glycan array binding signal (z-score): -0.282
GalNAc(a1-3)Gal
  glycan array binding signal (z-score): -0.723
[14]
  glycan array binding signal (z-score): -0.156
[15]
  glycan array binding signal (z-score): 2.42
[16]
  glycan array binding signal (z-score): 2.38
[17]
  glycan array binding signal (z-score): 1.14
[18]
  glycan array binding signal (z-score): 2.16
